Source: PubChem BioAssay (The Scripps Research Institute Molecular Screening Center)
Only some compounds are listed: those with a hit (about 2.4% of all), similar ones and a draw of the others.
CHO-K1 Ca antag: nonselective inhibitor or artifact in parental CHO-K1 cells | 360,000 tested, 0.6% active | ATP-induced calcium, Fluo-8 fluorescence | inhibition, % at 3 µM;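 active = inhibition above a per-plate cutoff, the plate's mean sample inhibition plus 3 SD, cut at about 24% in these data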;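 note: 0% = DMSO plus EC80 ATP and 100% = DMSO alone without ATP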
CHO-K1 Ca ag: nonselective activator or artifact in parental CHO-K1 cells. activation, % at 3 µM. 360,000 tested, 0.48% active. AID 602248. Fluo-8 calcium fluorescence; scaled to maximal ATP response, vehicle zero; in the data active = activation above about 15%;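 note: untransfected CHO-K1 host cells lacking M1 receptor as counterscreen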
M1 antag: blocks human M1 muscarinic receptor; P11229; CHO-K1 hM1, Fluo-8 calcium fluorescence, ACh EC80 antagonist; inhibition, % at 3 µM; 360,000 tested, 1.3% active; AID 588852;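 active = percent inhibition above its own plate's cutoff, namely the mean of that plate's compound wells plus 3 SD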;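 note: peak over basal fluorescence ratio during 140 s after agonist addition; 0% = ACh EC80 plus DMSO and 100% = DMSO alone without agonist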
Target sequence (P11229 whole entry, looked up): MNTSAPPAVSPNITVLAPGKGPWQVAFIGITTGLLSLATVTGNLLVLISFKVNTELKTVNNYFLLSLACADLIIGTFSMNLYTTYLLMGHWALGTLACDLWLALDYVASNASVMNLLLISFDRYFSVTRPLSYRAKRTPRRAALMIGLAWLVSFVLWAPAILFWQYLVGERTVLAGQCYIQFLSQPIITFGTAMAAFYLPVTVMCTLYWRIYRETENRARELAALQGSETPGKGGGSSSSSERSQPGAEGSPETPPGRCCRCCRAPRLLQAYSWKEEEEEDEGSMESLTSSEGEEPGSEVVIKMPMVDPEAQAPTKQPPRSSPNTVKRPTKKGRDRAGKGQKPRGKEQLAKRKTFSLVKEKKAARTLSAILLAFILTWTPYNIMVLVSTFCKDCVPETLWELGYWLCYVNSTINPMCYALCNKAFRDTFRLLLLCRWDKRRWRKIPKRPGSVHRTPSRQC
M1 ag: human M1 muscarinic receptor agonism; AID 588814; 360,000 tested, 0.33% active; CHO-K1 hM1, Fluo-8 calcium fluorescence, agonist mode; 0% DMSO, 100% acetylcholine EC100; P11229; activation, % at 3 µM;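 active = activation above the run's mean compound activation plus 3 SD, cut at about 16% in these data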;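 note: peak over basal fluorescence ratio within a 140 s kinetic read after compound addition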
M1 PAM parental: nonselective activator or artifact in parental CHO-K1 calcium assay. ATP EC20, Fluo-8 calcium fluorescence; 0% at ATP EC20, 100% at ATP max. activation, % at 3 µM. 360,000 tested, 0.02% active. AID 602247;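 active = activation above the run cutoff, the mean activation of all test compounds plus 3 SD, cut at about 40% in these data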;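 note: peak over basal fluorescence ratio in a 140 s read after ATP addition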
M1 PAM: human CHRM1 positive allosteric modulation; P11229; 360,000 tested, 0.088% active; activation, % at 3 µM; CHO-K1 hM1, Fluo-8 calcium fluorescence, ACh EC20; 0% = ACh EC20, 100% = maximal ACh; in the data active = activation above about 19%, passing the limit was not always enough
An asterisk follows results filed as active; . = no result shown; ! = not active in a repeat.

SMILES | CHO-K1 Ca antag | CHO-K1 Ca ag | M1 antag | M1 ag | M1 PAM parental | M1 PAM
COc1cccc(-c2cnc(NCc3cc(Cl)ccc3O)n2C)c1 | 8.2 | 0.7 | 31.7* | -6.3 | -3.1 | -26.6
OC[C@@H]1[C@@H](c2ccc(Cl)cc2)C(c2ccc(F)cc2)=NN1c1ccccc1 | 0.3 | 1.5 | -6.7 | -5.8 | 5.8 | -3.7
COC(C(=O)Nc1ccc(S(=O)(=O)Nc2ccc(F)cc2)cc1)c1ccccc1 (stereo not given) | -1.4 | 10.4 | 2.8 | 18.3* | 36.6 | 6.8
Cc1cc(C(=O)CSc2nc3ccccc3[nH]2)c(C)n1Cc1ccco1 | 26.6* | 14.5 | 40.1* | 0.8 | -0.5 | -18.4
COc1ccc(C(CNC(=O)COc2ccccc2C)N2CCCCC2)cc1 (stereo not given) | -7.7 | 0.1 | 1.8 | -6.7 | 0.4 | 4.9
Cc1cc(=O)[nH]c(SCC(=O)Nc2ccccc2[N+](=O)[O-])n1 | 0.3 | 0.5 | -11.0 | -0.4 | -3.4 | 9.9
O=C(CSc1nnc(-c2c[nH]c3ccccc23)n1C1CC1)NC1CCS(=O)(=O)C1 (stereo not given) | -19.4 | -0.1 | -11.7 | -5.5 | 7.4 | 3.4
Fc1cccc(Cc2c(-c3ccccc3)nc3c4ccccc4ccn23)c1 | 8.2 | 0.2 | . | . | -2.8 | .
CC1CN(Cc2nc3c(c(=O)n(C)c(=O)n3C)n2CCN2CCOCC2)CC(C)O1 (stereo not given) | -4.0 | -0.1 | 14.1 | -3.9 | -2.2 | -1.5
O=C(CCCCCN1C(=O)CCC1=O)Nc1ccc(Cl)c(C(F)(F)F)c1 | -32.5 | 17.0* | 11.0 | -0.3 | 10.8 | -12.6
COC(=O)c1ccc(N)nc1 | 1.5 | 0.1 | -2.4 | 21.5* | -10.5 | -1.0
CCC(=O)Nc1nc(NCc2ccccc2OC)n(-c2ccccc2)n1 | -13.8 | 0.3 | -2.6 | -1.8 | -9.0 | 4.7
O=C(NCc1ccc(Cl)cc1)c1ccc(Cl)cc1[N+](=O)[O-] | -2.5 | 0.1 | -16.2 | -1.1 | 7.6 | 11.2
Cc1c(Cl)cccc1NC(=S)N(CCCN1CCOCC1)Cc1ccco1 | -9.1 | 0.9 | 48.3* | -6.1 | -5.5 | -25.4
O=[N+]([O-])/C=C\c1ccc(N2CCCC2)c(F)c1 | 17.8 | 27.1* | 50.7* | 24.3* | -2.8 | 3.1
CCN(C[C@H]1N[C@@](CC)(C(=O)OC)[C@H]2C(=O)N(Cc3ccccc3)C(=O)[C@@H]12)C(=O)c1ccc(C(C)(C)C)cc1 | -9.3 | 5.8 | 27.8* | 0.1 | 16.9 | -13.7
CC(C)CC(=O)c1c(O)c(C=O)c(O)c2c1O[C@@]1(C)[C@@H](C2)C[C@H]2C[C@@H]1C2(C)C | -15.7 | 0.1 | -8.0 | -3.6 | 16.5 | 10.4
CN1CCCN(Cc2ccccc2C(F)(F)F)CC1 | -6.3 | 0.3 | 29.1* | -6.6 | 8.4 | -25.2
COC(=O)C1=C(C)NC(C)=C([N+](=O)[O-])C1c1ccccc1C(F)(F)F (stereo not given) | 34.8*! | 0.1 | -17.0 | -3.4 | 7.9 | -3.1
CC1(c2ccc([N+](=O)[O-])cc2)NC(=O)N(CC(=O)Nc2cccnc2Cl)C1=O (stereo not given) | -6.9 | 9.1 | -5.8 | 22.5* | 15.0 | 9.2
O=C(OCC(=O)N1CCCCCC1)c1ccc(F)cc1F | -5.6 | 1.2 | -9.9 | -1.9 | 17.7 | 10.9
COc1ccc(Cc2c(C(C)(C)C)nc3c(C)cc(Br)cn23)c(C)c1 | 25.1* | 0.3 | -2.8 | -10.5 | 9.5 | 0.3
O=C(c1ccc2c3c(cccc13)CC2)C1CCCN(Cc2cccnc2)C1 (stereo not given) | -14.9 | 2.0 | -6.7 | -6.3 | 14.5 | -4.2
CCOC(=O)c1c(NC(=O)C2CCCO2)sc(C)c1C (stereo not given) | -6.1 | -0.6 | 46.7* | -5.1 | 2.8 | -18.9
CN1CCN(c2ccc(S(=O)(=O)N3CCCCC3)cc2NC(=O)COc2ccc([N+](=O)[O-])cc2)CC1 | 19.9 | -0.3 | 32.0* | -4.0 | -22.4 | -12.7
O=C(CCC(F)(F)F)N1CCC(CO)(CCc2ccccc2)CC1 | 6.1 | -0.1 | -9.6 | -1.3 | -16.5 | -4.7
O=C(Cc1ccccc1)NCC(=O)OCC(=O)c1ccc(Cl)c([N+](=O)[O-])c1 | 4.9 | -0.3 | -10.8 | -4.9 | -7.4 | -0.1
CCCCNc1c(-c2ccc(OC)c(SC(C)CC)c2)nc2ccc(C)cn12 (stereo not given) | -1.7 | 3.4 | 37.4* | -6.1 | -17.4 | -22.4
